Laboratory results taken from the antibiotic and cytotoxicity screens of Wong et al. (2023).
Screen size: about 39,000 compounds; about 3,300 (8.5%) were called active. The sample holds actives, similar compounds and a random draw of the others, so the mix is not that of the screen.

system: HepG2; assay: cytotoxicity call (relative viability < 0.9); details: 10 µM

Compound | cytotoxicity call
C[C@H]1CN([C@@H](C)CO)C(=O)c2cccc(NC(=O)c3ccncc3)c2O[C@@H]1CN(C)Cc1ccc2c(c1)OCO2 | inactive
C[C@H](CO)N1C[C@H](C)[C@H](CN(C)Cc2ccc(-c3ccccc3)cc2)Oc2ccc(NC(=O)Nc3ccccc3)cc2CC1=O | active
O=c1cc[nH]c(C(F)(F)F)n1 | inactive
CO[C@@H]1CN(C)C(=O)c2cc(NC(=O)NC3CCCCC3)ccc2OC[C@H](C)N(CCc2ccccc2)C[C@H]1C | active
C[C@@H]1CN([C@H](C)CO)C(=O)c2cc(NC(=O)Cc3cn(C)c4ccccc34)ccc2O[C@@H]1CN(C)Cc1ccc(-c2ccccc2)cc1 | inactive
COc1cc(NC(=O)Cn2cnc3c2c(=O)n(C)c(=O)n3C)cc(OC)c1OC | inactive
Cc1ccc(S(=O)(=O)Nc2ccc3c(c2)C(=O)N([C@H](C)CO)C[C@H](C)[C@H](CN(C)Cc2ccc(C(F)(F)F)cc2)OCCCC[C@@H](C)O3)cc1 | active
Cc1noc(C)c1S(=O)(=O)N(C)C[C@H]1Oc2ccc(NC(=O)C3CC3)cc2CC(=O)N([C@H](C)CO)C[C@@H]1C | inactive
C[C@H]1CN([C@@H](C)CO)C(=O)Cc2cc(NC(=O)Cc3ccccc3)ccc2O[C@H]1CN(C)Cc1ccc(C(F)(F)F)cc1 | inactive
C[C@H](CO)N1C[C@H](C)[C@@H](CN(C)Cc2ccc3c(c2)OCO3)OCCCC[C@H](C)Oc2ccc(NC(=O)Nc3ccccc3)cc2C1=O | inactive
CCCc1nn(C)c2c(=O)[nH]c(-c3cc(S(=O)(=O)N4CCN(C)CC4)ccc3OCC)nc12.O=C(O)CC(O)(CC(=O)O)C(=O)O | active
C[C@H](CO)N1C[C@H](C)[C@@H](CN(C)Cc2ccc(-c3ccccc3)cc2)Oc2ccc(NC(=O)Nc3ccc4c(c3)OCO4)cc2CC1=O | inactive
C[C@H](CO)N1C[C@H](C)[C@H](CN(C)Cc2ccc(-c3ccccc3)cc2)Oc2ccc(NC(=O)Nc3ccc(C(F)(F)F)cc3)cc2C1=O | active
O=C1O[C@@H](c2ccccc2)[C@@H](c2ccccc2)N2[C@@H](c3ccc(O)cc3)[C@]3(C(=O)Nc4ccc(C#CC5=CCCCC5)cc43)[C@@H](C(=O)NC[C@H](O)c3ccccc3)[C@H]12 | inactive
CN1CCN(C(=O)C[C@@H]2CC[C@@H]3[C@H](COC[C@@H](O)CN3C(=O)Nc3cc(Cl)cc(Cl)c3)O2)CC1 | inactive
C[C@@H]1CCCCO[C@H](CN(C)Cc2ccc(C(F)(F)F)cc2)[C@@H](C)CN([C@@H](C)CO)C(=O)c2cc(NC(=O)C3CCCCC3)ccc2O1 | active
Cc1noc(C)c1S(=O)(=O)Nc1ccc2c(c1)C(=O)N([C@@H](C)CO)C[C@@H](C)[C@@H](CN(C)CC1CCCCC1)OCCCC[C@@H](C)O2 | inactive
CC(C)NC(=O)N(C)C[C@H]1OCc2cnnn2CCCC(=O)N([C@H](C)CO)C[C@H]1C | inactive
C[C@H]1CN([C@@H](C)CO)C(=O)c2cc(NS(=O)(=O)c3ccc(F)cc3)ccc2O[C@@H]1CN(C)Cc1ccc(Cl)c(Cl)c1 | active
C[C@@H]1CN([C@H](C)CO)C(=O)c2cccc(NC(=O)CCCCCC(=O)Nc3ccccc3N)c2O[C@H]1CN(C)Cc1ccc(Oc2ccccc2)cc1 | inactive
Cc1ccccc1S(=O)(=O)N1C[C@@H](O)COC[C@@H]2O[C@H](CC(=O)N3CCC(Cc4ccccc4)CC3)CC[C@H]21 | inactive
C[C@@H]1CN([C@H](C)CO)C(=O)c2cc(C#C[C@@H](C)O)cnc2O[C@@H]1CN(C)C(=O)CN1CCOCC1 | inactive
C=CCC[C@H](Cc1ccc(F)cc1)C(=O)OC[C@H](Cc1c[nH]c2ccccc12)NC(=O)[C@H](CC=C)CC(=O)N[C@@H](CO)Cc1ccccc1 | inactive

Compound | cytotoxicity call
CCS(=O)(=O)N1CCC[C@]2(C(=O)NCC3CC3)CN(Cc3cnn(C)c3)C[C@H]2C1 | inactive
C[C@H](CO)N1C[C@H](C)[C@@H](CN(C)Cc2ccc(C(=O)O)cc2)Oc2ccc(NS(=O)(=O)c3cn(C)cn3)cc2CC1=O | inactive
C[C@H](CO)N1C[C@H](C)[C@@H](CN(C)Cc2ccccc2)OCCCC[C@H](C)Oc2ccc(NC(=O)Nc3ccc(F)cc3)cc2C1=O | active
CCOc1ccc(NC(=O)CC(C)O)cc1 (centres undefined) | inactive
CCCNC(=O)Nc1ccc2c(c1)OC[C@H](C)N(C(=O)C1CCOCC1)C[C@H](C)[C@H](OC)CN(C)C2=O | inactive
C[C@H]1CCCCO[C@@H](CN(C)C(=O)NC2CCCCC2)[C@@H](C)CN([C@@H](C)CO)C(=O)c2cc(NC(=O)Nc3ccccc3)ccc2O1 | inactive
Cc1ccc(S(=O)(=O)N(C)C[C@H]2Oc3ccc(N(C)C)cc3CC(=O)N([C@H](C)CO)C[C@H]2C)cc1 | inactive
C[C@@H]1CN([C@@H](C)CO)C(=O)c2cc(N(C)C)ccc2O[C@H]1CN(C)S(=O)(=O)c1ccc(Cl)cc1 | inactive
C[C@@H]1CCCCO[C@H](CN(C)C(=O)C2CCCCC2)[C@H](C)CN([C@H](C)CO)C(=O)c2cc(NC(=O)c3ccccc3)ccc2O1 | inactive
C[C@H](CO)N1C[C@H](C)[C@H](CN(C)C(=O)CN(C)C)Oc2cc(C#CCC3CCCC3)ccc2S1(=O)=O | inactive
Cc1ccc(S(=O)(=O)N(C)C[C@H]2OCCCC[C@@H](C)Oc3ccc(NS(=O)(=O)c4ccc(F)cc4)cc3C(=O)N([C@H](C)CO)C[C@H]2C)cc1 | inactive
C[C@H](CO)N1C[C@H](C)[C@H](CN(C)S(=O)(=O)c2cn(C)cn2)Oc2ncc(-c3cccc(C(F)(F)F)c3)cc2C1=O | active
C[C@H](CO)N1C[C@H](C)[C@H](CN(C)Cc2ccc(C(=O)O)cc2)Oc2ccc(NC(=O)Nc3ccc(C(F)(F)F)cc3)cc2C1=O | inactive
CCc1nc(N)nc(N)c1-c1ccc(Cl)cc1 | active
Cc1noc(C)c1NC(=O)Nc1ccc2c(c1)C(=O)N([C@@H](C)CO)C[C@H](C)[C@@H](CN(C)Cc1ccccc1)OCCCC[C@H](C)O2 | inactive
C[C@@H]1CN([C@H](C)CO)C(=O)c2cc(NS(=O)(=O)c3ccc(Cl)cc3)ccc2O[C@@H](C)CCCCO[C@H]1CN(C)C(=O)Nc1ccccc1 | inactive
C[C@H]1CN([C@@H](C)CO)C(=O)c2cc(NC(=O)Nc3cccc4ccccc34)ccc2O[C@@H]1CN(C)Cc1ccccc1 | inactive
Cc1cc(C2CCCCC2)n(O)c(=O)c1.NCCO | active
CC[C@@H](C)CCCCC(=O)N[C@@H](CCN)C(=O)N[C@H](C(=O)N[C@@H](CCN)C(=O)N[C@H]1CCNC(=O)[C@H]([C@@H](C)O)NC(=O)[C@H](CCN)NC(=O)[C@H](CCN)NC(=O)[C@H](CC(C)C)NC(=O)[C@@H](Cc2ccccc2)NC(=O)[C@@H](CCN)NC1=O)[C@@H](C)O | inactive
CC(C)NC(=O)Nc1ccc2c(c1)C(=O)N([C@H](C)CO)C[C@H](C)[C@@H](CN(C)CC1CCCCC1)OCCCC[C@H](C)O2 | inactive
C[C@@H]1CCCCO[C@@H](CN(C)S(=O)(=O)c2ccccc2)[C@H](C)CN([C@H](C)CO)C(=O)c2cc(NS(=O)(=O)c3ccc(Cl)cc3)ccc2O1 | inactive
C[C@@H]1CN([C@@H](C)CO)C(=O)c2cc(NS(=O)(=O)c3cccs3)ccc2O[C@@H]1CN(C)S(=O)(=O)c1cn(C)cn1 | inactive
C[C@@H]1CCCCO[C@@H](CN(C)C(=O)Nc2ccc(F)cc2)[C@H](C)CN([C@H](C)CO)C(=O)c2cc(NC(=O)NC3CCCCC3)ccc2O1 | inactive

Compound | cytotoxicity call
Cc1noc(C)c1NC(=O)Nc1ccc2c(c1)C(=O)N([C@@H](C)CO)C[C@H](C)[C@@H](CN(C)S(=O)(=O)c1ccc(Cl)cc1)OCCCC[C@H](C)O2 | inactive
CCNC(=O)[C@@H]1CCCN1C(=O)[C@H](CCCNC(=N)N)NC(=O)[C@H](CC(C)C)NC(=O)[C@@H](COC(C)(C)C)NC(=O)[C@H](Cc1ccc(O)cc1)NC(=O)[C@H](CO)NC(=O)[C@H](Cc1c[nH]c2ccccc12)NC(=O)[C@H](Cc1cnc[nH]1)NC(=O)[C@H]1CCC(=O)N1 | inactive
C[C@H](NC(=O)C[C@H]1CC[C@@H](NC(=O)CN2CCOCC2)[C@@H](CO)O1)c1ccccc1 | inactive
C[C@@H]1CCCCO[C@H](CN(C)S(=O)(=O)c2cccs2)[C@@H](C)CN([C@H](C)CO)C(=O)c2cc(NC(=O)Cc3ccccc3)ccc2O1 | inactive
O=C1NCCc2c(O)cccc21 | inactive
COc1ccc2c3c([nH]c2c1)[C@@H](CO)N(C[C@]13CCN(CC1)CC1CCCC1)C(=O)Nc1cccc(c1)F | active
O=C(C[C@@H]1C[C@H]2c3cc(NC(=O)Nc4ccc(C(F)(F)F)cc4)ccc3O[C@H]2[C@H](CO)O1)NCCc1ccccc1 | inactive
Cc1ccc(-c2cnc3c(c2)C(=O)N([C@@H](C)CO)C[C@H](C)[C@H](CN(C)C(=O)Cc2ccncc2)O3)cc1 | inactive
COc1ccc(NC(=O)Nc2cccc3c2O[C@H](CN(C)C(=O)Nc2cccc4ccccc24)[C@@H](C)CN([C@@H](C)CO)C3=O)cc1 | inactive
C[C@H]1CN([C@@H](C)CO)C(=O)c2cccc(NC(=O)Nc3cccc4ccccc34)c2O[C@@H]1CN(C)S(=O)(=O)c1ccc(Cl)cc1 | inactive
C[C@@H]1CN([C@@H](C)CO)C(=O)c2cc(NS(=O)(=O)c3cccs3)ccc2O[C@H]1CN(C)Cc1ccc(Cl)c(Cl)c1 | inactive
O=C(C[C@H]1CC[C@H]2[C@@H](COC[C@@H](O)CN2C(=O)Nc2ccc(Cl)c(Cl)c2)O1)NCc1ccc(Cl)c(Cl)c1 | active
C[C@@H]1CCCCO[C@@H](CN(C)C(=O)c2ccccc2)[C@H](C)CN([C@H](C)CO)C(=O)c2cc(NC(=O)Nc3ccc(F)cc3)ccc2O1 | inactive
COc1ccc(CN(C)C[C@@H]2Oc3ccc(NS(=O)(=O)c4cn(C)cn4)cc3C(=O)N([C@H](C)CO)C[C@@H]2C)cc1 | inactive
COC(=O)CCc1ccc(OC)cc1O | inactive
CCNc1ncnc2c1nnn2C | inactive
CCS(=O)(=O)Nc1ccc2c(c1)/C(=C(/Nc1ccc(CN3CCCCC3)cc1)c1ccccc1)C(=O)N2 | active
C[C@@H]1CN([C@H](C)CO)C(=O)c2cccc(NS(=O)(=O)c3ccc(F)cc3)c2O[C@@H]1CN(C)S(=O)(=O)c1cccs1 | inactive
CC(C)(C)OC(=O)C[C@@H]1CC=CC[C@H](CC(=O)N[C@@H](CO)Cc2ccccc2)C(=O)N2CCC[C@@H]2COC1=O | inactive
COc1cccc(C#Cc2ccc([C@@H]3[C@@H](CO)N4C(=O)CN(S(=O)(=O)c5ccccc5C)C[C@H]34)cc2)c1 | inactive
C[C@@H]1CCCCO[C@H](CN(C)C(=O)C2CCCCC2)[C@H](C)CN([C@H](C)CO)C(=O)c2cc(NC(=O)NC3CCCCC3)ccc2O1 | inactive
CCCN(C)C[C@@H]1OCCCC[C@@H](C)Oc2ccc(NC(=O)Nc3ccc(F)cc3)cc2C(=O)N([C@H](C)CO)C[C@H]1C | inactive
CC(C)(C)OC(=O)C[C@@H]1CC=CC[C@H](CC(=O)NCCO)C(=O)NCCOC1=O | inactive
